# From PubChem BioAssay
# Rin1-Abl PPI inh: inhibitors of human Rin1-Abl protein interaction; P00519+Q13671; TR-FRET Rin1/Abl binding, biochemical; inhibition, % at 7.35 µM; hit rate 0.4% among 360,000; AID 588664; in the data active means inhibition above about 5%, passing the limit was not always enough
# Neddyl block: blocks human cullin neddylation; P61081+Q13564; TR-FRET cullin neddylation, biochemical; inhibition, % at 25 µM; hit rate 0.58% among 360,000; in the data active means inhibition above about 36%
# SUMO1-SIM PPI: SUMO1-SIM interaction modulation. P63165. SUMO1 binding to a labelled peptide, TR-FRET, 1 h. inhibition, % at 20 µM. hit rate 0.33% among 360,000; in the data active means inhibition above about 37%
# ATG4B inh: blocks human ATG4B protease cleavage of LC3 substrate; hit rate 0.51% among 340,000; inhibition, % at 8.33 µM; Q9Y4P1; ATG4B cleavage of LC3-PLA2, NBD-HPC fluorescence, 1 h; AID 504462
# Neddyl conf: confirmation of human cullin neddylation inhibitors; TR-FRET cullin neddylation biochemical assay; shares compounds with Neddyl block; calls only at 25 µM; hit rate 13% among 1,800;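 further: neddylation substrate is the cullin 1 ring ligase complex with SKP2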
# A number is an active result; i = inactive; nt = no result given; + = active, no number. Sampled rows, rich in hits. Any-hit rate of the full collection: about 1.7%. Unless noted, no stated cut-off is given here; in the data, active means inhibition above about 40%; inactive means the rest.
SMILES,Rin1-Abl PPI inh,Neddyl block,SUMO1-SIM PPI,ATG4B inh,Neddyl conf
O=C1C(=Cc2cn(-c3ccccc3)nc2-c2ccc(OCc3ccc(Cl)cc3)cc2)SC(=S)N1CCS(=O)(=O)O,i,i,110,nt,nt
O=C1Nc2cccc3c2N(CCC3)C2=C1CCC2,i,i,i,nt,nt
COc1cc(NC(=O)c2cccnc2)c(Cl)cc1NC(=O)c1ccccc1,i,41,i,i,i
CCc1nc2ccc(C(=O)NCc3cccs3)cn2c1N(CC)CCN(C)C,i,i,i,nt,nt
CC(=O)c1cccc(NC(=O)c2cccc3c(-c4cccnc4)coc23)c1,i,i,i,nt,nt
O=C(NNC(=O)c1ccncc1)Nc1ccc(N=Nc2ccccc2)cc1,i,i,i,i,nt
O=C(O)c1ccccc1C(=O)Nc1ccc(Oc2cccc3ccccc23)cc1,i,i,i,i,nt
COc1ccc(-c2ccc(C(=O)Nc3cccc(C(F)(F)F)c3)c3occc23)c(C)c1,i,i,i,nt,nt
COc1cc(NC(=O)Cc2ccccc2)ccc1NC(=O)c1ccccc1,i,43,i,i,i
O=C(NCc1cccs1)c1cccn2c(=O)c3sccc3nc12,i,43,i,i,i
CCc1ccccc1Nc1nn2c(=O)c3ccc(C(=O)NCc4ccccn4)cc3nc2s1,i,i,39,i,nt
O=S(=O)(Nc1ccc(-c2cn3cccnc3n2)cc1)c1ccccc1,i,nt,i,i,nt
Oc1cnc2ccccc2c1CN1CCOCC1,i,42,i,i,i
Cc1cc(C)cc(N(CC(=O)NC2CCCC2)C(=O)C2(C)CC(=O)N=C3C=CC=CN32)c1 (centres undefined),i,52,i,i,+
CC(=O)c1ccc2c3c(cccc13)CC2,i,38,i,i,i
Cc1cc2c(cc1C)-c1nnnn1C(N1CCCCC1)C(=O)N2 (centres undefined),nt,i,i,nt,nt
N#CC1=C(N)N(c2ccc(Br)cc2)C2=C(C(=O)CCC2)C1c1cccnc1 (centres undefined),i,42,i,i,i
CCCCN(CC)CCCNC(=O)c1cc2c(=O)n(C)c3ccccc3c2n1C,i,43,i,i,i
CCOC(=O)c1[nH]c2ccc(OC)cc2c1NC(=O)c1ccccc1C(=O)O,i,43,i,i,i
CC(C)(C)Cc1c(-c2ccc(C#N)cc2)nc2ccc(Cl)cn12,i,i,i,nt,nt
Cc1ccc(Cn2c(=N)c(C(=O)NCCN3CCOCC3)cc3c(=O)n4ccccc4nc32)cc1,i,62,i,i,+
CSc1ncccc1C(=O)N1CCC(C)(C(=O)O)C1 (centres undefined),i,i,i,nt,nt
CC1=C/C(=C\c2ccc(Br)o2)C(=O)O1,i,i,i,i,nt
CC1(C)CC(=O)C(CC(=O)c2ccccc2)=C(NN=C(N)N)C1,i,i,i,nt,nt
COc1cc(/C=C2\C(=N)N3N=C(N4CCOCC4)SC3=NC2=O)ccc1OC(=O)c1ccccc1,i,i,i,i,nt
SMILES,Rin1-Abl PPI inh,Neddyl block,SUMO1-SIM PPI,ATG4B inh,Neddyl conf
Cc1c2ccccc2nc2ccccc12,i,50,i,i,i
COc1ccccc1Nc1nn2c(=O)c3ccc(C(=O)NCc4cccnc4)cc3nc2s1,i,i,47,nt,nt
COc1ccc(OC)c(C2NC(=S)NC(C)=C2C(=O)Nc2ccccn2)c1 (centres undefined),i,i,i,i,nt
c1coc(C2Nc3ccccc3C3OCCC23)c1 (centres undefined),i,40,i,i,i
Cc1ccc(-c2cc3nc(C)cc(C)n3n2)cc1,i,47,i,i,i
O=C(NCCc1ccc(Cl)cc1Cl)C1=CC=CN2CCS(=O)(=O)N=C12,i,53,i,i,+
O=C(O)c1cnn2c(-c3ccccc3)ccnc12,i,i,i,i,nt
O=c1c2c3c(sc2[nH]c(=S)n1Cc1ccco1)CCC3,i,i,43.4,i,nt
O=C(Nc1nccs1)c1cn(-c2ccccc2)nc1-c1ccncc1,i,i,44,i,nt
CC(=O)c1cccc(OCc2cc(C(=O)N3CCSCC3)no2)c1,i,i,i,i,nt
COc1ccccc1-c1cccc(-c2nc(C(=O)N3CCCCC3)cc3c2[C@@H](CCO)N(S(=O)C(C)(C)C)C3)c1 (some centres undefined),i,i,i,nt,nt
O=C(Nc1ccc(C(O)c2ccccc2)cc1)[C@@H]1O[C@H](CO)[C@@H](O)[C@H]1O (some centres undefined),i,i,i,nt,nt
COCCNC(=O)c1cnn2c(C(F)F)cc(-c3ccccc3)nc12,i,41,i,i,i
O=C(Nc1ccc2c(c1)C(=O)NC2=O)c1cccc(C(F)(F)F)c1,i,40,i,i,i
CCCCCCn1cc(CN2CC(N3CCCC3)CS2(=O)=O)nn1 (centres undefined),nt,i,i,nt,nt
CC(C)CCOC(=O)/C(=C/c1ccco1)NC(=O)/C=C/c1ccccc1,i,i,i,i,nt
Cc1[nH]nc2c1C(c1ccc(O)cc1)C1=C(CC(C)(C)CC1=O)N2 (centres undefined),i,45,i,i,i
O=C(Nc1cc([N+](=O)[O-])ccc1O)c1cccc([N+](=O)[O-])c1,i,i,i,i,nt
CCCn1c(C)cc(/C=C(\C#N)C(=O)OCC(=O)Nc2cccc(S(N)(=O)=O)c2)c1C,i,63,i,i,i
CC(C)Cc1csc(NC(=O)c2ccccc2Cl)c1C(=O)O,i,i,i,i,nt
CC1Cc2ccccc2N1c1ncnc(N)c1[N+](=O)[O-] (centres undefined),i,i,i,i,nt
Cc1ccc(S(=O)(=O)/N=C2/C=C(Sc3ncn[nH]3)C(=O)c3ccccc32)cc1,17.0,i,92.8,i,nt
CC(=O)c1cn(S(=O)(=O)c2ccccc2)c2ccccc12,i,i,i,i,nt
CCOC(=O)c1ccc(Nc2ccc(-c3ccc(OC)c(OC)c3)nn2)cc1,i,i,i,i,nt
O=Cc1ccnc(-c2ccc(OC(=O)c3ccco3)cc2)n1,i,i,55.7,i,nt
SMILES,Rin1-Abl PPI inh,Neddyl block,SUMO1-SIM PPI,ATG4B inh,Neddyl conf
Cc1nc(NC(=O)C(C)(C)C)sc1C(=O)Cn1cc(CCCC#N)nn1,nt,i,i,nt,nt
OCC(CO)(CO)N=Cc1c(O)ccc2ccccc12,i,i,i,i,nt
O=C(NCCCN1CCCC1=O)c1c(O)nc2ccccn2c1=O,i,41,i,i,i
CC(=Nc1ccccc1)C1=C(O)C(Cc2cccc(F)c2)NC1=O (centres undefined),i,i,i,nt,nt
C=CCNC(=O)/C(C#N)=C/c1c(N2CCCCCC2)nc2ccccn2c1=O,i,48,i,i,i
CNc1cncc(-c2ccccc2NC(C)=O)n1,i,42,i,nt,i
COc1ccc(Cl)c2sc(NC(=O)C3=COCCO3)nc12,i,42,i,i,i
O=C(c1ccccc1)N1CCN(c2ccc(N3CCOCC3)nn2)CC1,i,63,i,i,nt
CCOC(=O)C1=C[C@@H](C(C)(C)C)N(S(=O)(=O)c2ccc(C)cc2)[C@H]1c1ccc(OC)cc1,i,i,i,nt,nt
